Screening results: PubChem, National Center for Advancing Translational Sciences (NCATS)
The list is not random: actives were taken first. Their share in the collection is about 3.7%.
FMDV inh: foot and mouth disease virus antiviral activity; Potency, µM (titrated, usually from 57.9 µM), for inactives: at the top dose activity change, negative = inhibition, most hits filed as inhibitors; actives 1.2% (n = 410,000); FMDV antiviral cell-based qHTS; calls by dose curve; tested in HEK293T cells; further: read-out not given here; nearly all actives have a fitted effect of over 45% in size
Sm TGR inh: blocks Schistosoma mansoni thioredoxin glutathione reductase; Q962Y6; actives 3% (n = 360,000); Potency, µM (doses to about 114 µM), without a hit: at the highest dose activity change, negative = inhibition, hits mostly inhibitors; purified TGR, DTNB reduction, TNB absorbance 405 nm; further: nearly all actives have a fitted effect of over 60% in size
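Kinetic colorimetric format: TGR-catalysed, NADPH-driven DTNB reduction monitored via TNB absorbance. Enzyme dispensed at 20 nM; compound exposure 15 min at room temperature before reaction start.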
TbPYK inhibitor: blocks Trypanosoma brucei pyruvate kinase; Q57TT1; TbPYK enzyme, Kinase-Glo Plus ATP luminescence, 45 min; Potency, µM (doses to about 76.8 µM), without a hit: at the top dose activity, negative = inhibition, hits mostly inhibitors; actives 0.12% (n = 410,000); AID 624173; further: nearly all actives have a fitted effect of over 50% in size
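Activity of T. brucei pyruvate kinase was followed by Kinase-Glo Plus luminescence after the enzyme reacted 45 min at room temperature with 130 uM ADP (final) and substrate. Test compounds were added before ADP at multiple concentrations.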
RE007 growth inh: less growth of the S. pombe RE007 Vpr strain | S. pombe RE007 Vpr strain, BacTiter-Glo ATP luminescence, 24 h | Potency, µM (top dose mostly 92.2 µM), inactives show top-dose activity change, negative = less growth, usual class: inhibitors | actives 0.21% (n = 360,000) | AID 651644; active means well fitted falling curve with a large enough effect; inconclusive means small, poorly fitted or top-dose-only effect; inactive means no such curve, though single readings can be large or run the other way; further: nearly all actives have a fitted effect of over 50% in size
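Fission yeast RE007 carrying one integrated HIV-1 vpr copy, seeded at OD 0.01 in PMG+AL medium with 23 nL pinned compound. Grown 24 h at 30 degrees; viability read by BacTiter-Glo luminescence after 5 min.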
Active calls of the source: *; ? = inconclusive; · = not tested or not shown; [ ] = another dose, or the depositor's remark. Unless noted, the call rests on the fitted dose curve; in most records, active means well fitted curve in the direction sought with a large enough effect; inconclusive means small, poorly fitted or top-dose-only effect, or another doubt; inactive means no such curve, though single readings can be large; an effect the other way counts as inactive or inconclusive. On the % scale 0 is the no-effect control and ±100 the full control effect; potency means the concentration at half of the fitted maximal effect.

SMILES	FMDV inh	Sm TGR inh	TbPYK inhibitor	RE007 growth inh
Cc1cc(C)n2c(Nc3ccc4c(c3)OCCO4)c(-c3ccco3)nc2n1	·	41.7%	·	·
COc1ccc(-c2nc(CSc3nc4ncccc4[nH]3)c(C)o2)cc1OC	-22.1%	-13.6%	3.4%	·
Oc1ccc(-c2cccnc2)cc1CNC1CN2CCC1CC2 (stereo not drawn)	-9.9%	·	·	·
CCc1ccc(-n2nc(C)c3c(C)cc(=O)n(CC(=O)Nc4cc(Cl)ccc4OC)c32)cc1	-6.1%	-1.3%	-0.4%	·
COc1cc(C2C3=C(CC(C)(C)CC3=O)Nc3c2c(=O)[nH]c(=O)n3Cc2ccccc2)ccc1O (stereo not drawn)	-6.4%	50.1µM*	1.3%	6.3%
O=C(CCCn1c(=O)[nH]c2ccsc2c1=O)N1CCN(c2ccc(Cl)cc2)CC1	28.2µM*	1.3%	5.6%	·
COc1ccccc1S(=O)(=O)Cc1ccc(C(=O)N2CCN(c3ccc(C)cc3)C(C)C2)o1 (stereo not drawn)	31.6µM*	?	6.1%	-0.3%
CCCc1ccc(C(=O)O)cc1	·	·	5.8%	·
Fc1ccccc1-n1ncc2c1ncn1nc(COc3ccc(Cl)cc3)nc21	-14.9%	12.6%	-6.9%	·
COCC(=O)N(CCc1ccccc1)Cc1cc2cc(C)ccc2nc1Cl	-15.0%	39.8µM*	-5.3%	19.9%
COc1ccc(/C=N/NC(=O)c2ccoc2C)cc1OC	-11.9%	-3.9%	-2.8%	-15.8%
COc1ccc2c(C)c(CCC(=O)NCCc3ccc(Cl)cc3)c(=O)oc2c1	-24.0%	9.7%	-1.3%	·
CCOC(=O)c1c(C)oc2ccc(N(C(=O)Oc3ccccc3)S(=O)(=O)c3ccccc3)cc12	-7.1%	4.3%	0.4%	·
COC(=O)C1Cc2ccccc2CN1C(=O)CCl (stereo not drawn)	22.4µM*	-102.6%	-1.8%	-0.4%
COc1cccc(CNC(=O)c2c(OC)cc(=O)n3c2CCN(C(=O)c2ccoc2C)CC3)c1	-4.1%	·	·	·
O=C1Nc2ccccc2/C1=C/C(=O)c1cccs1	22.4µM*	-33.4%	-4.4%	?
N#CC(C#N)=Cc1cc2ccccc2nc1N1CCCCC1	-7.4%	5.01µM*	4.8%	-24.9%
CCc1ccc(-n2c(=O)c3c4c(sc3n(Cc3cc(=O)n5c(C)cccc5n3)c2=O)CCC4)cc1	0.0%	6.8%	0.8%	·
COc1ccc(C(C)=O)cc1COC(=O)CCNS(=O)(=O)c1ccc(C)cc1	-1.3%	5.62µM*	-1.3%	0.4%
COc1ccc(C2=NOC3(CC(=O)N(c4ccc(F)cc4)C3=O)C2)cc1 (stereo not drawn)	-5.7%	20µM*	-3.5%	-1.6%
C=CCNC(=O)c1ccccc1NC(=O)C1CC(=O)N(C(C)C)C1 (stereo not drawn)	-9.4%	17.8µM*	-5.3%	5.0%
COc1cccc(-c2nc(NCc3cccnc3)c3ccccc3n2)c1	4.7%	·	·	·
O=C(CC1NCCC[C@H]1O)Cn1cnc2cc(Br)c(Cl)cc2c1=O (stereo partly drawn)	·	·	3.0%	·
Cc1cc(C(=O)COC(=O)c2cccnc2Cl)c(C)n1CC1CCCO1 (stereo not drawn)	?	1.8%	-23.5%	-23.9%
O=C/C=C/c1c(-c2ccccc2)cc2oc3ccccc3cc1-2	-8.4%	20µM*	-0.6%	-27.4%
SMILES	FMDV inh	Sm TGR inh	TbPYK inhibitor	RE007 growth inh
Cc1onc(-c2ccccc2)c1C(=O)N(Cc1ccco1)Cc1cccs1	-27.0%	17.8µM*	4.5%	4.8%
COc1ccc(Cn2cc([N+](=O)[O-])nc2C)cc1[N+](=O)[O-]	0.2%	5.3%	-16.0%	1.5%
CC(C)(C)C1CCc2nc(NC(=O)c3cccc(Cl)c3)sc2C1 (stereo not drawn)	2µM*	-16.8%	-0.8%	·
O=c1c2ccccc2sc2ccc(C#CC3(O)CCCCC3)cc12	44.7µM*	·	-14.9%	?
COc1ccc(CC(=O)NCC(c2cccs2)S(=O)(=O)c2ccc(F)cc2)cc1 (stereo not drawn)	-18.7%	?	6.0%	·
O=C1CC(c2ccccc2)c2c(n3ncnc3[nH]c2=O)N1 (stereo not drawn)	3.5%	14.2%	-0.3%	·
CCOc1ccc(C2/C(=C(/O)c3ccc4c(c3)CC(C)O4)C(=O)C(=O)N2CCCn2ccnc2)cc1OCC (stereo not drawn)	-24.8%	89.1µM*	1.9%	-15.5%
CCCCn1c(O)c(/C=C/C=C/C=Nc2ccccc2)sc1=S	?	20µM*	-11.4%	-1.9%
CCC1(C2CCN(C(=O)c3ccccc3C(C)=O)CC2)NC(=O)N(CCc2scnc2C)C1=O (stereo not drawn)	-9.3%	·	·	·
C#CC[N+](C)(C)CCCCCCCCCCCC	22.4µM*	0.4%	-5.0%	?
Nc1c(S(=O)(=O)O)cc(Nc2ccc(Cl)cc2)c2c1C(=O)c1ccccc1C2=O	-18.2%	·	·	·
Cn1c(N)c(C(=O)COC(=O)c2cc(-c3ccco3)nc3ccccc23)c(=O)n(Cc2ccccc2)c1=O	·	8.91µM*	·	·
OCC(O)CS (stereo not drawn)	·	·	9.6%	·
O=C(c1ccccc1)c1nn(-c2ccc(Cl)cc2)c(=O)cc1C(F)(F)F	28.2µM*	-3.7%	2.1%	5.8%
Cc1ccc(-c2cc(-c3ccco3)c(C#N)c(=O)[nH]2)cc1	-6.0%	2.24µM*	-14.5%	-2.3%
O=C(C1CCC(Cn2c(=S)[nH]c3ccccc3c2=O)CC1)N1CCN(c2ccccn2)CC1 (stereo not drawn)	22.4µM*	-1.0%	-9.5%	9.4%
CN1C(=O)CC(Nc2cccc3cccc(N)c23)C1=O (stereo not drawn)	-10.4%	31.6µM*	-4.4%	-25.5%
CCOC(=O)c1ccc(-n2c(=O)[nH]c3ccccc3c2=O)cc1	9.7%	0.1%	5.5%	0.0%
Cc1ccc(Cl)cc1N1CCN(C(=O)c2cnc(N3CCOCC3)c3ccccc23)CC1	?	5.5%	-0.4%	·
CC(C)CN1C(=O)NC(NC(=O)c2cccs2)(C(F)(F)F)C1=O (stereo not drawn)	-20.4%	7.2%	-15.8%	-3.4%
O=[N+]([O-])c1ccc(O)c(-c2ccnc3cc(-c4ccccc4)nn23)c1	?	-5.3%	-0.3%	·
Cc1cc(/C=C2\SC(=S)N(C)C2=O)c(C)n1-c1cccc(O)c1	1.26µM*	-19.1%	-1.3%	11.9%
O=C(NCCS(=O)(=O)N1CCN(c2ccc(F)cc2)CC1)c1cc(=O)c2ccccc2o1	-13.0%	2.5%	-4.9%	·
Oc1c(Br)cc(Cl)cc1C=Nc1ccccc1Br	0.0%	22.4µM*	-0.7%	-12.0%
COc1cc(C(=O)N/N=C/c2coc3ccccc3c2=O)cc(OC)c1OC	-15.1%	44.7µM*	-11.5%	-11.4%
SMILES	FMDV inh	Sm TGR inh	TbPYK inhibitor	RE007 growth inh
C#CCNC(=O)C1=C[C@H](C)[C@@H](CCCO)[C@H](OCC)O1	0.2%	10.7%	4.4%	-0.1%
CN(C)c1ccc(CC(=O)N2CCCCC2c2cc(C(=O)Nc3ccccc3Cl)no2)cc1 (stereo not drawn)	35.5µM*	·	1.0%	-2.5%
COc1ccc(C(=O)NCC(c2cccs2)S(=O)(=O)c2cccs2)cc1 (stereo not drawn)	-13.1%	-26.9%	-6.1%	·
O=C(O)c1cccc(-n2sc3ccccc3c2=O)c1	8.9%	?	?	1.4%
Cc1cc(=S)cc(C)n1CCCO	16.9%	1.78µM*	·	26.1%[3.69 µM]
COc1ccc2c(c1OC)C(=O)OC2Nc1nc(-c2ccc(-c3ccccc3)cc2)cs1 (stereo not drawn)	?	-19.9%	-0.8%	?
